Residues, ends and D or L forms follow the SMILES beside them.
What was measured:
Settings in all cases: Compound concentration 20.0 uM
[1] = molecular target: Tyrosine-protein kinase ABL1 (Homo sapiens) (UniProt P00519)
[2] = molecular target: Bromodomain-containing protein 4 (Homo sapiens) (UniProt O60885)
[3] = molecular target: Cyclin-dependent kinase 2 (Homo sapiens) (UniProt P24941)
[4] = molecular target: Casein kinase I isoform delta (Homo sapiens) (UniProt P48730)
[5] = molecular target: Glycogen synthase kinase-3 beta (Homo sapiens) (UniProt P49841)
[6] = molecular target: Mitogen-activated protein kinase 1 (Homo sapiens) (UniProt P28482)
[7] = molecular target: T1, Aurora kinase A (Homo sapiens) (UniProt O14965)
T1 sequence (whole entry): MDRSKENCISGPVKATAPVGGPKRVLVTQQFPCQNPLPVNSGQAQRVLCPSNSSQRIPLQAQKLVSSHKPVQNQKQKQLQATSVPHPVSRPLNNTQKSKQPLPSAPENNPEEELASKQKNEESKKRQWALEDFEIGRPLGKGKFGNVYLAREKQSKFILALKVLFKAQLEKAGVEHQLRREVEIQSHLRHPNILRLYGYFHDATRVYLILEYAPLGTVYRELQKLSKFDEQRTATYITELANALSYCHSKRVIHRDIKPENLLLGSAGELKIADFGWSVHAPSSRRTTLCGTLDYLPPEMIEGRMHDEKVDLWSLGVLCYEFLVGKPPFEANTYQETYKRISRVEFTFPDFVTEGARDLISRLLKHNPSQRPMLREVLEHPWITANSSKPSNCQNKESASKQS

[8] = molecular target: T2, Transcription intermediary factor 1-alpha (Homo sapiens) (UniProt O15164)
T2 sequence (whole entry): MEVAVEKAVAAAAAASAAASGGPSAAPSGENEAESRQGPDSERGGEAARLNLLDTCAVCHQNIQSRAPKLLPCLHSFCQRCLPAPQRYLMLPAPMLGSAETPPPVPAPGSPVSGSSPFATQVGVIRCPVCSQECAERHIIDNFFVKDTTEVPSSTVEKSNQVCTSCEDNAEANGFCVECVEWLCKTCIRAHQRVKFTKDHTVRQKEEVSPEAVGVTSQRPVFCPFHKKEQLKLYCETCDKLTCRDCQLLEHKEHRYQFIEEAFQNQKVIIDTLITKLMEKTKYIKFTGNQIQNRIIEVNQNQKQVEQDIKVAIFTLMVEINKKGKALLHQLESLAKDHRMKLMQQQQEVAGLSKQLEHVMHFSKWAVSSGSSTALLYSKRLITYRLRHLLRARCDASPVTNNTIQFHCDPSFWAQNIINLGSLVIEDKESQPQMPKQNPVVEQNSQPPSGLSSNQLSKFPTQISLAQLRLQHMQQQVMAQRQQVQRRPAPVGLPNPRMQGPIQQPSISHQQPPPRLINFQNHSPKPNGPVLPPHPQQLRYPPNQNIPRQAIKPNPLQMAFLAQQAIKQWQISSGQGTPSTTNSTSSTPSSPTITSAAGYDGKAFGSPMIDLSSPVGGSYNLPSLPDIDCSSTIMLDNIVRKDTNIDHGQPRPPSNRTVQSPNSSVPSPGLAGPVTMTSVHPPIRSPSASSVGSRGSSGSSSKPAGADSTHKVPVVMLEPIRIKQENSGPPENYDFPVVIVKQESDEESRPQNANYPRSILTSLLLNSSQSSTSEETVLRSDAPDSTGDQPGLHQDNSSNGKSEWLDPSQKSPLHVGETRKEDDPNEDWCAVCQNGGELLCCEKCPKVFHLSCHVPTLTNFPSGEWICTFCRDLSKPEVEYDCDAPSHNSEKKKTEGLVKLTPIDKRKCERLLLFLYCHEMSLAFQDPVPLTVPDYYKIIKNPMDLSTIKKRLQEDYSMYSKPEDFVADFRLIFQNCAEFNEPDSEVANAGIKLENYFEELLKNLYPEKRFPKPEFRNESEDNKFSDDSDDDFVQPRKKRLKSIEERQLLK

Chain of Tyrosine-protein kinase ABL1 (Homo sapiens) (P00519 whole entry): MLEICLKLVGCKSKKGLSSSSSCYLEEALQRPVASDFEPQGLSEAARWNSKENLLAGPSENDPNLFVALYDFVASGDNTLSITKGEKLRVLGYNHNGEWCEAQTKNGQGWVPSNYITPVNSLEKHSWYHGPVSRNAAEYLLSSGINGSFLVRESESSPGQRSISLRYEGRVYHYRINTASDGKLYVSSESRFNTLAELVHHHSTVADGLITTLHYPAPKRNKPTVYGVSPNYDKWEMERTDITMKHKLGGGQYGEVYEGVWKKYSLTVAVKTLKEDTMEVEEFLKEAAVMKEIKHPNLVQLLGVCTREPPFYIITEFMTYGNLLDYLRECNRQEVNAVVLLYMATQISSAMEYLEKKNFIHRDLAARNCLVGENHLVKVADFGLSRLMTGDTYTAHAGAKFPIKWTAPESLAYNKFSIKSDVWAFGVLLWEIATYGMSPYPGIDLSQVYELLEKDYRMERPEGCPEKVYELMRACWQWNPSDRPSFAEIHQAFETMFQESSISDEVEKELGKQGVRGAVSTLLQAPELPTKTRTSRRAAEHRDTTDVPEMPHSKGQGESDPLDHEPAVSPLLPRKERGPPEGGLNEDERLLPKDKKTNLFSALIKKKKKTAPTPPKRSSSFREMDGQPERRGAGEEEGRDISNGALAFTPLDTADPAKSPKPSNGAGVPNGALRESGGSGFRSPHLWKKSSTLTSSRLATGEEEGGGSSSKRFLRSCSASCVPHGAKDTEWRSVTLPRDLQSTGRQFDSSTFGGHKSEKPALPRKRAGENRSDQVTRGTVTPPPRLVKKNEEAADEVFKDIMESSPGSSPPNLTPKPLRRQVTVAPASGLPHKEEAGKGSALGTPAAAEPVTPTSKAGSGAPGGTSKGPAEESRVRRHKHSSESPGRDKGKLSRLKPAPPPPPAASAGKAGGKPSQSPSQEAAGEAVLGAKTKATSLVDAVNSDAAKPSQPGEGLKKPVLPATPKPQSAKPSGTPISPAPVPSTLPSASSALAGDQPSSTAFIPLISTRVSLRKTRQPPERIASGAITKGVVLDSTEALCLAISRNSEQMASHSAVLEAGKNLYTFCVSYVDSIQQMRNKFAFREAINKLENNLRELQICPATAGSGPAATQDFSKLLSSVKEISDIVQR
Chain of Glycogen synthase kinase-3 beta (Homo sapiens) (P49841 whole entry, looked up): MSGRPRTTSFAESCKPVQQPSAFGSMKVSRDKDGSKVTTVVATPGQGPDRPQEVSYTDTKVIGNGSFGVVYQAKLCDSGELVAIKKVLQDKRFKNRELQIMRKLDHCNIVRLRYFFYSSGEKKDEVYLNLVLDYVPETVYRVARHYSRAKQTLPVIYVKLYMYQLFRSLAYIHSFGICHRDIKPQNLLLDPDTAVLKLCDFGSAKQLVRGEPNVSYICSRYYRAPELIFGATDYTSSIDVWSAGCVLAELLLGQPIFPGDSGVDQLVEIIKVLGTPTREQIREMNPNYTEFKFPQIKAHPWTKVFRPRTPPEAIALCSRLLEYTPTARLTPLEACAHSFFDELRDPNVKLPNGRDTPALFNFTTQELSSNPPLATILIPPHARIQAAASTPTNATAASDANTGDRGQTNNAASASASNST
Chain of Casein kinase I isoform delta (Homo sapiens) (P48730 whole entry, looked up, canonical isoform): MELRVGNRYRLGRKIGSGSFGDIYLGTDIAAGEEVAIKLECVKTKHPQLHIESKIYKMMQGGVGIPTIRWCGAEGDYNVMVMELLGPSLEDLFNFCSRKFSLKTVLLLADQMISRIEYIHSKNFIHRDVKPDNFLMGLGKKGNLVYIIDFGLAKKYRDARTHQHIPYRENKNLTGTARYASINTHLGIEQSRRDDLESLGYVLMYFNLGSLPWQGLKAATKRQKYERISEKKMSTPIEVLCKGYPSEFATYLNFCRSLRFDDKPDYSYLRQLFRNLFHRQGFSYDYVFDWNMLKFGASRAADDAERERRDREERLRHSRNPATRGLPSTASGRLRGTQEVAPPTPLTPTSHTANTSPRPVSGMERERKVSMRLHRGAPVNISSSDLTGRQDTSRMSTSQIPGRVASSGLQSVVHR
Chain of Mitogen-activated protein kinase 1 (Homo sapiens) (P28482 whole entry): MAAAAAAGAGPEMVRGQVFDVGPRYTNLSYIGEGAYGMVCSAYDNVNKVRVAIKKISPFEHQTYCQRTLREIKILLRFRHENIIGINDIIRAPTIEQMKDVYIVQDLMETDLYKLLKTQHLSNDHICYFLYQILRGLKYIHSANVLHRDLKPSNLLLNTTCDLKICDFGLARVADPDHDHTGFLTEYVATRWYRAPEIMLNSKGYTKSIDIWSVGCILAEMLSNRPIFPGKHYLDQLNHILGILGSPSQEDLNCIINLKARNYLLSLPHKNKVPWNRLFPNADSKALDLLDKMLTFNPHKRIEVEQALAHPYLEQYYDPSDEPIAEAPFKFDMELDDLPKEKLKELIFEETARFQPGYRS

| SMILES | ΔTm [1] [°C] | ΔTm [2] [°C] | ΔTm [3] [°C] | ΔTm [4] [°C] | ΔTm [5] [°C] | ΔTm [6] [°C] | ΔTm [7] [°C] | ΔTm [8] [°C] |
| --- | --- | --- | --- | --- | --- | --- | --- | --- |
| CC(C)N(C[C@H]1O[C@@H](n2cnc3c(N)ncnc32)[C@H](O)[C@@H]1O)[C@H]1C[C@@H](CCc2nc3cc(C(C)(C)C)ccc3[nH]2)C1 | 0.52 | -1.59 | 0.63 | 0.57 | -0.47 | -0.02 | 0.32 | -0.97 |
| CC[C@H](C)[C@H](NC(C)=O)C(=O)N[C@@H](CCC(=O)O)C(=O)N[C@H](C(=O)N[C@H](C=O)CC(=O)O)[C@@H](C)O (Ac-IETD-aldehyde) | 0.22 | -2.51 | -0.65 | 0.05 | -1.72 | -0.3 | -1.5 | -1.13 |
| CCCCCCCCCCCCC/C=C/[C@@H](O)[C@H](CO)NC(=O)CBr | 0.2 | -6.16 | -4.16 | -9.74 | -9.26 | 0.47 | -14.4 | -2.18 |
| CSCC[C@H](NC(=O)[C@H](CC(=O)O)NC(C)=O)C(=O)N[C@@H](CCC(N)=O)C(=O)N[C@H](C=O)CC(=O)O (Ac-DMQD-aldehyde) | 0.11 | -1.14 | -0.29 | 0.02 | -0.48 | -0.4 | -1.16 | -0.9 |
| N#Cc1ccc(Nc2cnccc2SCc2ccccc2C(=O)O)c2ccccc12 | 0.28 | 1.65 | 0.57 | -0.12 | 0 | 0.32 | -0.47 | 1.31 |
| O=C(Nc1c[nH]nc1C(=O)NC1CCNCC1)c1cc(F)cc(F)c1 | 0.13 | -1.86 | 1.26 | 1.02 | 13.9 | -0.13 | -0.72 | -0.9 |
| COc1ccc(N2CCN(C(=O)c3cc4c(s3)-c3ccccc3S(=O)(=O)C4)CC2)cc1 | 0.15 | -2.04 | 0.12 | -0.01 | -0.71 | 0.36 | -1.67 | 0.69 |
| O=C(Nc1ccc2[nH]nc(-c3ccncc3)c2c1)[C@@H]1CCN(CC(=O)N2CCN(c3ccc(-c4ncccn4)cc3)CC2)C1 | 1.95 | -1.51 | 0.12 | 1.66 | 1.44 | 13.1 | 3.82 | -0.46 |
| COc1cc(C(=O)NCC2(N(C)C)CCCC2)cc(OC)c1OCc1ccccc1 | 0.81 | -1.07 | 0.36 | -0.21 | -0.01 | 0.38 | -0.99 | 3.25 |
| COc1ccc(C2C(C#N)=C(N)OC3=C2C(=O)CC(c2cccc4ccccc24)C3)cc1 (stereo unspecified) | 0.45 | -2.45 | -0.04 | -0.36 | -0.68 | 0.85 | -1.95 | 1.45 |
| CNCCCN1c2ccccc2CCc2ccccc21 | 0.08 | -2.59 | -0.16 | -0.01 | -1.29 | 0.06 | -1.87 | 0.96 |
| CCCC[C@]1(CC)CS(=O)(=O)c2cc(CNC(CC(=O)O)CC(=O)O)c(OC)cc2[C@@H](c2ccccc2)N1 | 0.44 | 0.52 | -0.44 | -0.45 | -0.88 | 0.14 | -1.84 | 0.38 |
| Cc1ccc(C)c(-n2sc3cc(F)ccc3c2=O)c1 | -15.6 | -11.5 | -5.52 | -0.06 | 0 | -16.1 | -1.97 | 0 |
| N=C(N)NC(=O)c1cnn(-c2cccc3ncccc23)c1C1CC1 | 0.57 | -3 | -0.15 | -0.36 | -0.31 | 0.09 | -2.42 | -0.58 |
| CS(=O)(=O)N1CCN(C(=O)c2cnc3ccc(F)cc3c2-c2ccc(C3(C#N)CC3)cc2)CC1 | 0.07 | 1.15 | 0.13 | 0.11 | 3.18 | 0.08 | -1.44 | 0.3 |
| CCCC1O[C@@H]2C[C@H]3[C@@H]4CCC5=CC(=O)C=C[C@]5(C)[C@H]4[C@@H](O)C[C@]3(C)[C@]2(C(=O)CO)O1 (stereo partly specified) | 0.48 | -1.67 | 0.01 | -0.03 | -0.4 | -0.27 | -0.16 | -0.81 |
| O=C(COc1ccc(-c2oc3cc(O)c(C(=O)O)cc3c2C#Cc2cccc(Cl)c2)cc1)NC1CC1 | 0.23 | -1.93 | 0.55 | 0.15 | -0.41 | -0.57 | -0.11 | -0.84 |
| Cn1cc(NC(=O)c2cc(F)cc(F)c2)c(C(=O)NC2CCNCC2)n1 | 0.23 | -2.12 | -0.02 | 1.02 | -0.14 | -0.35 | -0.65 | -0.68 |
| CS(=O)(=O)c1ccc(-c2cnc(NCc3ccco3)n3cnnc23)cc1 | 0.92 | -0.86 | 0.28 | 0.44 | -2.03 | 0.02 | 0.67 | -1.77 |
| O=C(NO)c1cnc(NC2(c3ccccc3)CC2)nc1 | -0.47 | -1.48 | 0.47 | 0.23 | -0.05 | -0.3 | -0.41 | -1.75 |
| CCOC(=O)Oc1c(OC)cc(C(=O)O[C@H]2C[C@H]3CN4CCc5c([nH]c6cc(OC)ccc56)[C@@H]4C[C@H]3[C@@H](C(=O)OC)[C@@H]2OC)cc1OC | 0.54 | -2.32 | 0.27 | -0.84 | -0.14 | -0.02 | -2.27 | 0.01 |
| Cc1cc(-n2cccc2)c(S(C)(=O)=O)cc1C(=O)N=C(N)N | 0.53 | -2.59 | -0.16 | -0.26 | -0.28 | 0.62 | -2.33 | -0.16 |
